Results published in ChEMBL document CHEMBL2218924, “A broad activity screen in support of a chemogenomic map for kinase signalling research and drug discovery” (Biochem J, 2013).

Experiments:
[1] = target: T1, Serine/threonine-protein kinase 17A (Homo sapiens) (UniProt Q9UEE5); settings: at 1 µM
T1 sequence (whole entry): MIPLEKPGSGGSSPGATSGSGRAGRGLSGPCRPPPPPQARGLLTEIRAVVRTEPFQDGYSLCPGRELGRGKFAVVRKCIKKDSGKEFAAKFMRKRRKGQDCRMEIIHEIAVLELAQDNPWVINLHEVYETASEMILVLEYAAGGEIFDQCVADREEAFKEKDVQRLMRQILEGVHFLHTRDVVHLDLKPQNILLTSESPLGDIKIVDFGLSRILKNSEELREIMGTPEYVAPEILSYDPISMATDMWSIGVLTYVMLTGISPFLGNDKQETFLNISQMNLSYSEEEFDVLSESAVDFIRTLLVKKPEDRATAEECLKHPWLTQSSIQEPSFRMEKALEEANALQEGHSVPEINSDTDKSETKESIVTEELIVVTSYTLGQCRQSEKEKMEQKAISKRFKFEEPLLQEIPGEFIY

[2] = target: T1, Serine/threonine-protein kinase 17A (Homo sapiens); settings: at 10 µM
[3] = target: T2, Dual specificity tyrosine-phosphorylation-regulated kinase 2 (Homo sapiens) (UniProt Q92630); settings: at 1 µM
T2 sequence (whole entry): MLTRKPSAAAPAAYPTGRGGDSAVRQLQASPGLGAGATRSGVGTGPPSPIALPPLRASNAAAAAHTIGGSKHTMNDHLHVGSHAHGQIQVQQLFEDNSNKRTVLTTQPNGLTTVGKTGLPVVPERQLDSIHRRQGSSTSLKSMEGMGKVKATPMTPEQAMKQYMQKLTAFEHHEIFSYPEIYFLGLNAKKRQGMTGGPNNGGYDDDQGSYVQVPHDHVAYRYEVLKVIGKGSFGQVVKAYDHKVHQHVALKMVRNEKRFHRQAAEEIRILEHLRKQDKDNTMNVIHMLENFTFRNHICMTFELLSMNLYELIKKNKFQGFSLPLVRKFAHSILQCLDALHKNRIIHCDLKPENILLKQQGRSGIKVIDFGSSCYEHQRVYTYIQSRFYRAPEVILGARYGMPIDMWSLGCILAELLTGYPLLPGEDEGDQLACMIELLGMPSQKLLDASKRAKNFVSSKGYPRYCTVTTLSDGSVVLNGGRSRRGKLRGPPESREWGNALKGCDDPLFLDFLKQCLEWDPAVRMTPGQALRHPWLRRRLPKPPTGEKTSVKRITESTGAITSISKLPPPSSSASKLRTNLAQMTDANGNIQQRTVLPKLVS

[4] = target: T2, Dual specificity tyrosine-phosphorylation-regulated kinase 2 (Homo sapiens); settings: at 10 µM
[5] = target: T3, Ephrin type-A receptor 1 (Homo sapiens) (UniProt P21709); settings: at 1 µM
T3 sequence (whole entry): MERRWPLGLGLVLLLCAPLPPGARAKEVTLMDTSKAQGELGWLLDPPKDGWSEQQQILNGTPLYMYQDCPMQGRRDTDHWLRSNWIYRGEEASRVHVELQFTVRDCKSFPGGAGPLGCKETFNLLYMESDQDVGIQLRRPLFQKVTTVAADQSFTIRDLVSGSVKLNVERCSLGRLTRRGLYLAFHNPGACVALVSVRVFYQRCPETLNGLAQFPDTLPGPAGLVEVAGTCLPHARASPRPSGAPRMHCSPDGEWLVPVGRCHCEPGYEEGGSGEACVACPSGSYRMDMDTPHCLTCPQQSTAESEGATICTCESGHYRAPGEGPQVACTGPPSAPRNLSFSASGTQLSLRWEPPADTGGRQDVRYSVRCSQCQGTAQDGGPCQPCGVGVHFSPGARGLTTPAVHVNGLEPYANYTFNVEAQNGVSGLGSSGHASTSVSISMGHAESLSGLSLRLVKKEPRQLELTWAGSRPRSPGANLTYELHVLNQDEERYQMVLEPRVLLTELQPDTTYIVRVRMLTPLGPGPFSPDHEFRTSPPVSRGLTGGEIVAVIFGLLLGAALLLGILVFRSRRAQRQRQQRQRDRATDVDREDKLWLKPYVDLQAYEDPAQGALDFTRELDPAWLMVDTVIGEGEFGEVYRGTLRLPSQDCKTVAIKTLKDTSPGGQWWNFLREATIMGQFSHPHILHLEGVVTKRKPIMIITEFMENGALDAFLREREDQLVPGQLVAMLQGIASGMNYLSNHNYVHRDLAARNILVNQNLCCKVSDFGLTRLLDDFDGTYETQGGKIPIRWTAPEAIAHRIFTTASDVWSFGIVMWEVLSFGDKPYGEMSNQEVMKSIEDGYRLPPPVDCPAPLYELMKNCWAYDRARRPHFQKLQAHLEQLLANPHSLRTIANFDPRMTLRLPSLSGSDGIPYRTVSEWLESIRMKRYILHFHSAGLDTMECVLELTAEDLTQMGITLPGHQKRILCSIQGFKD

[6] = target: T3, Ephrin type-A receptor 1 (Homo sapiens); settings: at 10 µM
[7] = target: Ephrin type-A receptor 2 (Homo sapiens) (UniProt P29317); settings: at 1 µM
[8] = target: Ephrin type-A receptor 2 (Homo sapiens) (UniProt P29317); settings: at 10 µM
[9] = target: T4, Ephrin type-A receptor 3 (Homo sapiens) (UniProt P29320); settings: at 1 µM
T4 sequence (whole entry): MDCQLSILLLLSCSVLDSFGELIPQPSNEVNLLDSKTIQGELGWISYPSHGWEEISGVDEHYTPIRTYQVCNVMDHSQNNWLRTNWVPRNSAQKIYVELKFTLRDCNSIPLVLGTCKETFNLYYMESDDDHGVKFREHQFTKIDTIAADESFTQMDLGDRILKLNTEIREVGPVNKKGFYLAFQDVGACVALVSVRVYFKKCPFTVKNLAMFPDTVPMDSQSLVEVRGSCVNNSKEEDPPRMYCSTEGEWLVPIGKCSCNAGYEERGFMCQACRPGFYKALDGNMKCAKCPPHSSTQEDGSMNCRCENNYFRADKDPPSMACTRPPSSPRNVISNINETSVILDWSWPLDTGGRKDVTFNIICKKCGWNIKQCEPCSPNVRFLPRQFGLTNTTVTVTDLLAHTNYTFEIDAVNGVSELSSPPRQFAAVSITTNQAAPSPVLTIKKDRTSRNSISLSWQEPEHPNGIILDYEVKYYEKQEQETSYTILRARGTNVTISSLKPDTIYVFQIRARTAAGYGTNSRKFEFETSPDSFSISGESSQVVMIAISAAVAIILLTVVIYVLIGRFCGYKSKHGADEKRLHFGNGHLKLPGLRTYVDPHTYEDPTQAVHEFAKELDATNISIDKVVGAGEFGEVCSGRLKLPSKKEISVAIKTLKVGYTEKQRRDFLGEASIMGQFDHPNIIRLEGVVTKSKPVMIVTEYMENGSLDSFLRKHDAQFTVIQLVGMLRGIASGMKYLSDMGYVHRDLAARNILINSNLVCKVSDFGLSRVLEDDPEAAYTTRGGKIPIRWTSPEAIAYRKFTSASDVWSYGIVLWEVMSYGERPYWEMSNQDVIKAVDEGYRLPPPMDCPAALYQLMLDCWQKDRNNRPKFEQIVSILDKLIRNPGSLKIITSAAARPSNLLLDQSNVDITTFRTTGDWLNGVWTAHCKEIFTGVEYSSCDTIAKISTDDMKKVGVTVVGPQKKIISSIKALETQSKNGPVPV

[10] = target: T4, Ephrin type-A receptor 3 (Homo sapiens); settings: at 10 µM
[11] = target: Ephrin type-A receptor 4 (Homo sapiens) (UniProt P54764); settings: at 10 µM
[12] = target: Ephrin type-A receptor 7 (Homo sapiens) (UniProt Q15375); settings: at 10 µM
[13] = target: T5, Ephrin type-B receptor 1 (Homo sapiens) (UniProt P54762); settings: at 1 µM
T5 sequence (whole entry): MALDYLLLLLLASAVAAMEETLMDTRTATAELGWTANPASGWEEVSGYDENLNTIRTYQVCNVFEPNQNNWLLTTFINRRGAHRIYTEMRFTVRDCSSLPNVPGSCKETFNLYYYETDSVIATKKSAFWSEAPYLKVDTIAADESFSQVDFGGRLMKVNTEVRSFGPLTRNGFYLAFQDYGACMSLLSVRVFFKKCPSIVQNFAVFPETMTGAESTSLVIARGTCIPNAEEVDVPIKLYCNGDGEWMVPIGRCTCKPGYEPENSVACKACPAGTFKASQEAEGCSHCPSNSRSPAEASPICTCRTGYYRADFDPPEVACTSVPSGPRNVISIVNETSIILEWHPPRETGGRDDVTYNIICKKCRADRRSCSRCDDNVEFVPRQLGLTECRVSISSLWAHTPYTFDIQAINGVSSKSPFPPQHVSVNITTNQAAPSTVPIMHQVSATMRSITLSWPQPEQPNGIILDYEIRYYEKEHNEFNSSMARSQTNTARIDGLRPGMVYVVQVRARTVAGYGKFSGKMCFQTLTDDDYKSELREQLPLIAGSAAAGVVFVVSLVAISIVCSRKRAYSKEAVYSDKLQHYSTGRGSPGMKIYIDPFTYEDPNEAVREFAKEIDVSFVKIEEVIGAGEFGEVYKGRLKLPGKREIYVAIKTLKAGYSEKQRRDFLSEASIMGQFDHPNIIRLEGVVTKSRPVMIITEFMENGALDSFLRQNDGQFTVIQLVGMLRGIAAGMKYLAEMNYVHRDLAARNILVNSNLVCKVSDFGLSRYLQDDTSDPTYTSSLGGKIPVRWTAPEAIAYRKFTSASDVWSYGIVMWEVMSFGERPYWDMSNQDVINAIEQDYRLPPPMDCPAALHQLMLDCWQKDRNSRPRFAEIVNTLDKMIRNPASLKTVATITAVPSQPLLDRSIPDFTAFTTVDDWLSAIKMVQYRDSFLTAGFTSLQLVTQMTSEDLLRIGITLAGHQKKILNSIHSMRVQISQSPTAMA

[14] = target: Epidermal growth factor receptor (Homo sapiens) (UniProt P00533); settings: at 10 µM
[15] = target: Ephrin type-A receptor 4 (Homo sapiens) (UniProt P54764); settings: at 1 µM
[16] = target: Ephrin type-A receptor 5 (Homo sapiens) (UniProt P54756); settings: at 1 µM
[17] = target: Ephrin type-A receptor 5 (Homo sapiens) (UniProt P54756); settings: at 10 µM
[18] = target: Ephrin type-A receptor 7 (Homo sapiens) (UniProt Q15375); settings: at 1 µM
[19] = target: T6, Ephrin type-A receptor 8 (Homo sapiens) (UniProt P29322); settings: at 1 µM
T6 sequence (whole entry): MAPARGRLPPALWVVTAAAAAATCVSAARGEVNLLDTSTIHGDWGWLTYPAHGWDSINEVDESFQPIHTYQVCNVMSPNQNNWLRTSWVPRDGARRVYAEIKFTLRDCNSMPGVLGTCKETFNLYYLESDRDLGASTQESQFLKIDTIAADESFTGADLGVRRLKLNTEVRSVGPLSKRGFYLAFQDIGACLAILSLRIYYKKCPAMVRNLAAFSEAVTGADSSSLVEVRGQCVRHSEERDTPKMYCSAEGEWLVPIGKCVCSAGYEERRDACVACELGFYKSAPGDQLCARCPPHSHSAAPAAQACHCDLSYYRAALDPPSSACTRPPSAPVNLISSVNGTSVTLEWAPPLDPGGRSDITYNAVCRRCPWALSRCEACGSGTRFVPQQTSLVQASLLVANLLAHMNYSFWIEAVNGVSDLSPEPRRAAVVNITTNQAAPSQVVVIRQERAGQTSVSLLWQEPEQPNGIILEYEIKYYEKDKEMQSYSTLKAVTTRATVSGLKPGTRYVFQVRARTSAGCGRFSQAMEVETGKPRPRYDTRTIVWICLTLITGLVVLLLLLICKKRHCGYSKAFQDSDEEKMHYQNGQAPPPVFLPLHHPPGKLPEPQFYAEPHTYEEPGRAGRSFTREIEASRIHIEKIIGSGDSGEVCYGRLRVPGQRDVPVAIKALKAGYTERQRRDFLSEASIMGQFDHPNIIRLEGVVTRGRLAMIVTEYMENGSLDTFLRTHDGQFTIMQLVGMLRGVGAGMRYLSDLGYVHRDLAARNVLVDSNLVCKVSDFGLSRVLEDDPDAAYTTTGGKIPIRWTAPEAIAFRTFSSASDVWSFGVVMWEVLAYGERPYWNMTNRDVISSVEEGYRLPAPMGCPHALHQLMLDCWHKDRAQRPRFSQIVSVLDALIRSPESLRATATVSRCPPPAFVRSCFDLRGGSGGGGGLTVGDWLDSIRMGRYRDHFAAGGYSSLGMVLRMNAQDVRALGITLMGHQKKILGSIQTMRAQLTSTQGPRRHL

[20] = target: T6, Ephrin type-A receptor 8 (Homo sapiens); settings: at 10 µM

Chain of Ephrin type-A receptor 5 (Homo sapiens) (P54756 whole entry): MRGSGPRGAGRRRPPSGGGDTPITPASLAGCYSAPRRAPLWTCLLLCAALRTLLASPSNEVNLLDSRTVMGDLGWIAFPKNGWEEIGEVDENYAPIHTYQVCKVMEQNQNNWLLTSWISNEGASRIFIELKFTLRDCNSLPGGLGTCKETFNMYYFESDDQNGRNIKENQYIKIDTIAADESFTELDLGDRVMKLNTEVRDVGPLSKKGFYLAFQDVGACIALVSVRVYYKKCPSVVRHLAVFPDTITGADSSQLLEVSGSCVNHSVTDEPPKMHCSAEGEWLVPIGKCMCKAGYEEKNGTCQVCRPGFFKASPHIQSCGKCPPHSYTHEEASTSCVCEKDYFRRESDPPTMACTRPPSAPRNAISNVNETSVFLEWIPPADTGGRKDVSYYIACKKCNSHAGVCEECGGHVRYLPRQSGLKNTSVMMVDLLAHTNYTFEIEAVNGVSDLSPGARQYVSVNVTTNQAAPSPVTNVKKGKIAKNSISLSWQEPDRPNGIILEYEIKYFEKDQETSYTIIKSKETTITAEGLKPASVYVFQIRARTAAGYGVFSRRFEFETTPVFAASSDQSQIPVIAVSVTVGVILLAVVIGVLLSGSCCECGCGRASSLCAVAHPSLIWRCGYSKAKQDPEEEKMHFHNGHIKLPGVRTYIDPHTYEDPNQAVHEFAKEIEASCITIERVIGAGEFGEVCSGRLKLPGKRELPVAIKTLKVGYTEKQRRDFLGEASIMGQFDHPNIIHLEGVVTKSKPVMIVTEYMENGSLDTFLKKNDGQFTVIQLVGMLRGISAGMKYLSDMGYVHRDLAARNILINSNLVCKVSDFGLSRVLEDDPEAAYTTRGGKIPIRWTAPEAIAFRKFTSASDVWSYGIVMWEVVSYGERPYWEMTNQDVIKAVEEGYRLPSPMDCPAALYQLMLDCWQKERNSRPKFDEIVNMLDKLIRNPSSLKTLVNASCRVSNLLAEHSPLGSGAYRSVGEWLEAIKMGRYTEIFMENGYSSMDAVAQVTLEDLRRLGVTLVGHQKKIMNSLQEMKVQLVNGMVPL
Chain of Ephrin type-A receptor 2 (Homo sapiens) (P29317 whole entry): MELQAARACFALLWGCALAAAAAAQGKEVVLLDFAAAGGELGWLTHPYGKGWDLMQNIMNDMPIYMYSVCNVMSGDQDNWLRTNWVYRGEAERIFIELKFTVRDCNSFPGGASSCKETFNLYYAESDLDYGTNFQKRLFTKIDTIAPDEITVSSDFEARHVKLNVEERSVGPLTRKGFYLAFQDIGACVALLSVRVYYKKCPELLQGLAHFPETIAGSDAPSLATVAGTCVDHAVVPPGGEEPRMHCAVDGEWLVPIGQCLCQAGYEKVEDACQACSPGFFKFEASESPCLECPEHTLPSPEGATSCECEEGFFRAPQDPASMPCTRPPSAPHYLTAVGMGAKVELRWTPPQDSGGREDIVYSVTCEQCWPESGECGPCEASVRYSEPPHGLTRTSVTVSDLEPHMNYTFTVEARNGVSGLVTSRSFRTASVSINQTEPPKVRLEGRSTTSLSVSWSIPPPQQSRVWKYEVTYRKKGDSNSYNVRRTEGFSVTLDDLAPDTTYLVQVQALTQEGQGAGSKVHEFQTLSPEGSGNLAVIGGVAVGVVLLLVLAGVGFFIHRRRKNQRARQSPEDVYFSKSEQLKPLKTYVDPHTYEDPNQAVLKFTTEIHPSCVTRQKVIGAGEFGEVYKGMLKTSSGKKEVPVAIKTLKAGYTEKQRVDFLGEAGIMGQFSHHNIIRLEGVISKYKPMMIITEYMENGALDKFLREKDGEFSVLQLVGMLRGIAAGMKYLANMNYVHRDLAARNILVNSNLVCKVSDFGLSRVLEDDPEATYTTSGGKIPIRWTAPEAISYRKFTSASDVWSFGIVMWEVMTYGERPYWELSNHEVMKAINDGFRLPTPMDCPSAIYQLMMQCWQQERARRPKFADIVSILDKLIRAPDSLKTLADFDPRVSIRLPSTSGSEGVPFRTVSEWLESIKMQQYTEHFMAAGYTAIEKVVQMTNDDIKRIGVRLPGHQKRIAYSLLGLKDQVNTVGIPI
Chain of Ephrin type-A receptor 4 (Homo sapiens) (P54764 whole entry): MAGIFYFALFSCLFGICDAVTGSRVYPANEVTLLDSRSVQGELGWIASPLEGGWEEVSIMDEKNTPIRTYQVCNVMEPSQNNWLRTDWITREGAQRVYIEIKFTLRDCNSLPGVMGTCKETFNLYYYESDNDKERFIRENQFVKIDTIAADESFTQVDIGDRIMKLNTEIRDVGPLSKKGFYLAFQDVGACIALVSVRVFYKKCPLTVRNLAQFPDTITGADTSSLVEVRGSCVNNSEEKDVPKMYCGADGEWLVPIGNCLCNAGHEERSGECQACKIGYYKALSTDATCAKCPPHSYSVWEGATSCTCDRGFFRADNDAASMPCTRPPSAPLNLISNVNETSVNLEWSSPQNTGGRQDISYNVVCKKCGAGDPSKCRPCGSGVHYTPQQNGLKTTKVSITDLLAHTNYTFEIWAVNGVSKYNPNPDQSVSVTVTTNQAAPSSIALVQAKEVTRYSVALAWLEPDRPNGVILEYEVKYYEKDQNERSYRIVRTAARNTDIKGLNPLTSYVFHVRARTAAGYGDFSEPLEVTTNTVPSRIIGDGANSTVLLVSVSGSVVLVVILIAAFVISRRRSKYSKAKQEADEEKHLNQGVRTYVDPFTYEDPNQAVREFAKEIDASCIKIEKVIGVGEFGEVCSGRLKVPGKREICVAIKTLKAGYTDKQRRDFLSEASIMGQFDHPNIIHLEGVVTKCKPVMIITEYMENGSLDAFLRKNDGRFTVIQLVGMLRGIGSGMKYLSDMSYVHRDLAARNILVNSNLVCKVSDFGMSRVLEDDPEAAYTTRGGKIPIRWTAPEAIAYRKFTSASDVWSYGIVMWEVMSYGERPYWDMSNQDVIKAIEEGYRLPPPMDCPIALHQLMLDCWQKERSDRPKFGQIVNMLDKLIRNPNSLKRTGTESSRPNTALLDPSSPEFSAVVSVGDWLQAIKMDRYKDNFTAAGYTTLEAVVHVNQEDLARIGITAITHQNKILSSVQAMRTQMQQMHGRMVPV
Chain of Ephrin type-A receptor 7 (Homo sapiens) (Q15375 28-998 limits assumed): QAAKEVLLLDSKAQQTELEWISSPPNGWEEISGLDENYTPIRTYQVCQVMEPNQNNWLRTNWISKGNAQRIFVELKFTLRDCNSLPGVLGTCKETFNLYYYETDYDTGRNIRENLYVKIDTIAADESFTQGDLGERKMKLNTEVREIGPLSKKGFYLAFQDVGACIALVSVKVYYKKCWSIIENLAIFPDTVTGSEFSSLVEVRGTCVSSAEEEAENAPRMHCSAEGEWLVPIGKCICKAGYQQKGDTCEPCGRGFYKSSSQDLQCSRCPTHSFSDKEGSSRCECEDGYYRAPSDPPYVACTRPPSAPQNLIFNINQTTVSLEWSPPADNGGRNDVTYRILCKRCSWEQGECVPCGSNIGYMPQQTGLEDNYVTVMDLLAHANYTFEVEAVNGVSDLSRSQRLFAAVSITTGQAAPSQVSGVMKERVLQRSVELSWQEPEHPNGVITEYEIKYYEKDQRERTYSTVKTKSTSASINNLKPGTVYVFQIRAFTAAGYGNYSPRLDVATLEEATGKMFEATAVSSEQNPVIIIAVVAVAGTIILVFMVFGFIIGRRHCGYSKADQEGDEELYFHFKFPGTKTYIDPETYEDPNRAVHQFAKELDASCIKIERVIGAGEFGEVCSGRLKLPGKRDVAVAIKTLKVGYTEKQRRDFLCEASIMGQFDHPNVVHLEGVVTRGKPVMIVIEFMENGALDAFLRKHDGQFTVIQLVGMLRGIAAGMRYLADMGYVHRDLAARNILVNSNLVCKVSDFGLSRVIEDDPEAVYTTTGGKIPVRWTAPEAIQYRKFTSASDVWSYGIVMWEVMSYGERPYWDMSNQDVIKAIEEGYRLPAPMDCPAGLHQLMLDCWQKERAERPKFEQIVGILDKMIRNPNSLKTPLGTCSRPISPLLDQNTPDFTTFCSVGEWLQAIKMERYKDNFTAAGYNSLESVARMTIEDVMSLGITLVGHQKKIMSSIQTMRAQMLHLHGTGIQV

Structure (SMILES) | residual activity [1] [%] | residual activity [2] [%] | residual activity [3] [%] | residual activity [4] [%] | residual activity [5] [%] | residual activity [6] [%] | residual activity [7] [%] | residual activity [8] [%] | residual activity [9] [%] | residual activity [10] [%] | residual activity [11] [%] | residual activity [12] [%] | residual activity [13] [%] | residual activity [14] [%] | residual activity [15] [%] | residual activity [16] [%] | residual activity [17] [%] | residual activity [18] [%] | residual activity [19] [%] | residual activity [20] [%]
c1cc(-c2cnn3cc(-c4ccc(OCCN5CCCCC5)cc4)cnc23)ccn1 | 19 | 7 | 52 | 7 | 17 | 1 | 59 | 8 | 58 | 7 | 39 | 51 | 37 | – | – | – | – | – | – | –
CCn1cnc2c(Nc3cccc(Cl)c3)nc(N[C@@H]3CCCC[C@@H]3N)nc21 | 90 | 83 | – | 85 | 15 | 3 | 66 | 24 | 61 | 9 | 49 | 23 | 32 | 95 | 98 | 70 | 15 | 78 | 89 | 31
COc1ccc2c(c[n+](C)c3c4cc5c(cc4ccc23)OCO5)c1OC | – | 77 | – | 96 | 94 | – | – | 100 | – | 92 | – | 79 | 89 | – | – | – | – | 94 | – | –
O=[N+]([O-])/C=C/c1ccc2c(c1)OCO2 | 119 | 63 | 101 | 106 | 95 | 102 | 106 | 115 | 115 | 95 | 100 | 89 | 115 | – | 112 | 103 | 93 | 95 | 100 | 103
